Drawing on PubChem BioAssay (Tox21), this text covers Potency for 40 compounds.

The structures appear in SMILES notation. Calls of active or inactive are those of the source. A call without a number means that no potency is given here. The call rests on the fitted dose curve; in most records, active means well fitted activation curve with a large enough effect in the repeat runs; inconclusive means weak or mixed curves; inactive means flat fitted curve, though single readings scatter.

This test is described as follows: A CellTox Green Cytotoxicity Assay to monitor cytotoxicity in HEK293 cells - 0 hour (AID 1224869). Further: nearly all actives have a fitted effect of over 50% in size. The following applies: CellTox Green fluorescence; series mostly up to 76.8 µM. The text has this: National Center for Advancing Translational Sciences [NCATS]
NIH Chemical Genomics Center [NCGC]
U.S. Environmental Protection Agency [EPA]
National Institutes of Environmental Health Sciences [NIEHS]
National Toxicology Program [NTP]
Cell-based models are critical for drug discovery. Determining the natural cytotoxic effects resulting from test compounds is an essential research activity. A CellTox Green Cytotoxicity Assay to monitor cytotoxicity in real time of continues cell culture during 40 hours of the compound treatment was used to screen Tox21 10K library compounds in Hek293 cells. CellTox Green Cytotoxicity Assay is a nonlytic, homogeneous, biofluorescent method to measure cytotoxicity in cell culture after experimental manipulation. The assay system uses a proprietary asymmetric cyanine dye that is excluded from viable cells but preferentially stains the dead cell's DNA. […] Viable cells produce no appreciable increases in fluorescence. Therefore, the fluorescence signal produced by the binding interaction with dead cell DNA is proportional to cytotoxicity.
The mixture of Hek293 cell suspension and reagents were dispensed at 600cells/6 ul/well in 1536-well tissue culture treated black solid bottom plates using a Multidrop dispenser. After the assay plates were incubated at a 37 C/5% CO2 incubator for 5 hours, 23 nL of compounds dissolved in DMSO, positive and negative controls was transferred to the assay plate by a pintool work station. The plates were incubated at 37 C for 40 hours. The fluorescence intensity were measured at 0h, 8h, 16h, 24h, 32h and 40h time points using ViewLux plate reader during compound treatment.
Turning to `CCCC(=O)Cl`, the Potency result was “inactive”.

Consider `NC(=O)C(Cl)(Cl)Cl`, for which the Potency result was “inactive”.

`CC(=O)[C@H]1CC[C@H]2[C@@H]3CC[C@H]4C[C@](C)(O)CC[C@]4(C)[C@H]3CC[C@]12C`: the Potency result was “inactive”.

As to `Cc1ccccc1C(=O)Nc1cccc(OC(C)C)c1`, the Potency entry was “inactive”.

`CCOC(=O)COc1cc(-c2nn(C)c(OC(F)F)c2Cl)c(F)cc1Cl`: the Potency entry was “inactive”.

With `ClCc1cccc(Cl)c1`, the Potency entry is “inactive”.

Take `COP(=S)(OC)Oc1cc(Cl)c(I)cc1Cl`: the Potency entry was “inactive”.

In the case of `CCOC(=O)[C@]1(c2ccccc2)Oc2ccccc2[C@@H]1N`, the Potency result is “inactive”.

For the compound `O=C(Nc1ccccc1)Nc1ccnc(Cl)c1`, the Potency result is “inactive”.

On to `Clc1cc(Cl)c(Cl)c(Cl)c1`, for which the Potency result is “inactive”.

Regarding `Cc1ccc2ccccc2c1`, the Potency result was “inactive”.

Take `Oc1ccc(Cl)c(Cl)c1Cl`: the Potency result was “inactive”.

For the compound `C=CC(=O)OCC(C)C`, the Potency entry was “inactive”.

Regarding `O=C(C(Cl)(Cl)Cl)C(Cl)(Cl)Cl`, the Potency entry was “inactive”.

Regarding `CC(C)(Cl)[N+](=O)[O-]`, the Potency entry is “inactive”.

Turning to `CCCN(CCC)c1c([N+](=O)[O-])cc(S(C)(=O)=O)cc1[N+](=O)[O-]`, the Potency entry is “inactive”.

Turning to `CC[C@H]1C[C@H]2[C@@H]3CCC4=CC(=O)CC[C@@H]4[C@H]3CC[C@]2(C)[C@H]1O`, the Potency result is “inactive”.

As to `COc1cc(CC(C)N)cc2c1OCO2` (stereo not given), the Potency entry was “inactive”.

As to `O=[N+]([O-])c1ccc(F)c([N+](=O)[O-])c1`, the Potency result was “inactive”.

Take `CCCCOC(=O)c1ccccc1C(=O)OCc1ccccc1`: the Potency result is “inactive”.

For the compound `O=S1OC[C@@H]2[C@H](CO1)[C@]1(Cl)C(Cl)=C(Cl)[C@@]2(Cl)C1(Cl)Cl` (stereo not given in full), the Potency result is “inactive”.

`CC1(C)CCC(Cc2ccc(Cl)cc2)C1(O)Cn1cncn1` (stereo not given): the Potency entry is “inactive”.

As to `CCOP(=S)(OCC)Oc1cc(Cl)c(Br)cc1Cl`, the Potency result is “inactive”.

As to `CCCCCCCCCC(=O)O[C@H]1CC[C@H]2[C@@H]3CCC4=CC(=O)CC[C@@H]4[C@H]3CC[C@]12C`, the Potency entry is “inactive”.

For the compound `Cn1cc[n+](C)c1` (tested in a mixture with another compound), the Potency result was “inactive”.

`C(=NC1CCCCC1)=NC1CCCCC1`: the Potency result was “inactive”.

On to `Clc1ccc(C2(Cn3cncn3)CC(Br)CO2)c(Cl)c1` (stereo not given), for which the Potency entry is “inactive”.

`C=C(C#N)CCC#N`: the Potency entry was “inactive”.

Take `Cc1c(F)c(F)c(COC(=O)C2C(/C=C(\Cl)C(F)(F)F)C2(C)C)c(F)c1F` (stereo not given): the Potency entry was “inactive”.

Take `N#Cc1ccc(Cl)cc1`: the Potency result is “inactive”.

As to `CC(C)N(CCC(C(N)=O)(c1ccccc1)c1ccccn1)C(C)C` (stereo not given), the Potency result was “inactive”.

Take `CCOP(=O)(OCC)Oc1ccc([N+](=O)[O-])cc1`: the Potency result was “inactive”.

As for `O=[N+]([O-])c1cc(C(F)(F)F)cc([N+](=O)[O-])c1Cl`, the Potency result is “inactive”.

With `O=C1c2ccccc2C(=O)C1C(=O)C(c1ccccc1)c1ccccc1`, the Potency entry was “inactive”.

With `O=C1C(Cl)C(CCl)CN1c1cccc(C(F)(F)F)c1` (stereo not given), the Potency result is “inactive”.

For the compound `C=CC(C)=O`, the Potency entry was “inactive”.

`CC(Cl)Cl`: the Potency result is “inactive”.

As to `c1cc2ccc3cccc4ccc(c1)c2c34`, the Potency result was “inactive”.

Regarding `C=CC(=O)OCC(C)O` (stereo not given), the Potency entry is “inactive”.

With `Cl/C=C\Cl`, the Potency result was “inactive”.
